“And” between values parts separate entries of the source, which are not always exact repeats. Identical values can stand only once. Records with an inconclusive call do not appear. Where a call stands in place of a potency, no number is given. More than one record can exist for a structure, and the calls need not agree. The source made the active and inactive calls. Unless noted, the call rests on the fitted dose curve; in most records, active means well fitted curve in the direction sought with a large enough effect in the repeat runs; inconclusive means weak or mixed curves; inactive means no such curve, though single readings can be large; an effect the other way counts as inactive or inconclusive.
Key:
[1] = biological target: Aryl hydrocarbon receptor (Homo sapiens) (UniProt P35869); assay: qHTS assay to identify small molecule that activate the aryl hydrocarbon receptor (AhR) signaling pathway (AID 743085); further: nearly all actives have a fitted effect of over 15% in size; further: potency means the concentration at half of the fitted maximal effect;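 on activation: HG2L7.5c1 human HepG2 liver cells with stably integrated DRE-driven firefly reporter; series mostly up to about 70 µM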
Aryl hydrocarbon receptor (Homo sapiens), sequence (P35869 whole entry, looked up): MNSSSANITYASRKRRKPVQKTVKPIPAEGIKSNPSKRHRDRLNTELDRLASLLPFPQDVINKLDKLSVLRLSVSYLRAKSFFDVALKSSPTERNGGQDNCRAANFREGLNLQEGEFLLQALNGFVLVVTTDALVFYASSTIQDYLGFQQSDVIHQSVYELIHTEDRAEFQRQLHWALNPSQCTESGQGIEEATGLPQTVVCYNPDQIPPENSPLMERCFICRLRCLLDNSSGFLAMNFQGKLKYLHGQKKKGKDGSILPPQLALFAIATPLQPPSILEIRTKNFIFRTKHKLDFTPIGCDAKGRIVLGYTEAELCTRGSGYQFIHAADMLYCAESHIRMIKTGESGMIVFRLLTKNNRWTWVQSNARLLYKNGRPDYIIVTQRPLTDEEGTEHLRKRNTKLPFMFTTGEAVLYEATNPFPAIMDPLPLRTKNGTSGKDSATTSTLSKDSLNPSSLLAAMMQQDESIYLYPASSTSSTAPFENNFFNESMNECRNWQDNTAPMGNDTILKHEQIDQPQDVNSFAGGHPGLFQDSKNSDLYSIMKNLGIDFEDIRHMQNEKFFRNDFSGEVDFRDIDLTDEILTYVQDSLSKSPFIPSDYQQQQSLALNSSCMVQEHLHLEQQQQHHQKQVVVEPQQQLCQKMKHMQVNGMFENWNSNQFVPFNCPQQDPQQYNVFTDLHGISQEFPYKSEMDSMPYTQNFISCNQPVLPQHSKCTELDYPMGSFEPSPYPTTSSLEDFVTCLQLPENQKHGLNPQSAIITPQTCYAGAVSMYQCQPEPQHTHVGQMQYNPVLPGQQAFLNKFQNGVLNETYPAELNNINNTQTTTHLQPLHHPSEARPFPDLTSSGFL
Outline: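 Steps: seed HepG2-AhR-luc cells; allow 5 h at 37C; pin-transfer test compound or vehicle; incubate 24 h at 37C; add viability dye (30 min, 37C) and read fluorescence; add luciferase substrate (30 min, RT) and read luminescence.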

[2] = biological target: Peroxisome proliferator-activated receptor gamma (Homo sapiens) (UniProt P37231); assay: qHTS assay to identify small molecule agonists of the peroxisome proliferator-activated receptor gamma (PPARg) signaling pathway (AID 743094; active means well fitted activation curve with a large enough effect in the signal ratio in the repeat runs, not every such curve was filed as active; the % refers to the signal ratio)
Peroxisome proliferator-activated receptor gamma (Homo sapiens), sequence (P37231 whole entry, looked up): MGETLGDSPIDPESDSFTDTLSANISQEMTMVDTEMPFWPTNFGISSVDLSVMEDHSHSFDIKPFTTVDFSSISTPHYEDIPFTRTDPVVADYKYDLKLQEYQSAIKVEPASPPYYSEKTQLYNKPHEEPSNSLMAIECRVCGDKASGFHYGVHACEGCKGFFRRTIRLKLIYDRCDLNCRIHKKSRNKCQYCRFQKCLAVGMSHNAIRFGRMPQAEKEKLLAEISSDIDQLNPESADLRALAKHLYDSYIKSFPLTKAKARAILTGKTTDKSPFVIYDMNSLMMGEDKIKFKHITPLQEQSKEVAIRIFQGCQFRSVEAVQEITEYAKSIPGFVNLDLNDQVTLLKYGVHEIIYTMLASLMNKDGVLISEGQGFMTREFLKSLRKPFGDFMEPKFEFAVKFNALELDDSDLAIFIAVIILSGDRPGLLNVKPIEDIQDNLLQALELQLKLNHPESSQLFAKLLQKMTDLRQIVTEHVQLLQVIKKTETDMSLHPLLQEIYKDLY
Outline: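 Reporter activation was scored by fluorescence of cleaved LiveBLAzer B/G substrate (1 h, room temperature) in PPARg-bla HEK293H cells previously treated 17 h at 37C with DMSO-dissolved compounds.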

[3] = biological target: Peroxisome proliferator-activated receptor gamma (Homo sapiens) (UniProt P37231); assay: qHTS assay to identify small molecule antagonists of the peroxisome proliferator-activated receptor gamma (PPARg) signaling pathway (AID 743191; calls by dose curve; further: nearly all actives have a fitted effect of over 30% in size; further: potency means the concentration at half of the fitted maximal effect)
Outline: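 Beta-lactamase reporter under UAS control in HEK293H PPARg-bla cells; compound treatment 17 h at 37C. Read-out: fluorescence intensity after 1 h room-temperature incubation with LiveBLAzer B/G FRET substrate.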

[4] = qHTS assay to identify small molecule antagonists of the peroxisome proliferator-activated receptor gamma (PPARg) signaling pathway - cell viability counter screen (AID 743194); conditions: Potency: co-treated with 50 nM rosiglitazone unless noted; further: nearly all actives have a fitted effect of over 55% in size
Outline: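 Viability was measured as CellTiter-Glo luminescence in GeneBLAzer PPARg UAS-bla HEK293H cells. These cells had been exposed 17 h at 37 C to compounds together with rosiglitazone at 50 nM final, with the beta-lactamase readout taken in the same wells.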

[5] = qHTS assay for small molecule agonists of the antioxidant response element (ARE) signaling pathway - cell viability counter screen (AID 743203; calls by dose curve; further: nearly all actives have a fitted effect of over 55% in size; further: potency means the concentration at half of the fitted maximal effect)
Outline: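 Viability counter screen: stably transfected ARE-bla HepG2 line, 16 hrs compound exposure at 37C/5% CO2, ATP-based CellTiter-Glo luminescence measured in the reporter wells.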

[6] = qHTS assay to identify small molecule agonists of the peroxisome proliferator-activated receptor delta (PPARd) signaling pathway - cell viability counter screen (AID 743211); further: nearly all actives have a fitted effect of over 55% in size; further: potency means the concentration at half of the fitted maximal effect
Outline: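 Viability of GeneBLAzer PPARd UAS-bla HEK293H cells was assessed after 17 h compound incubation at 37C, using CellTiter-Glo reagent added after the reporter read and luminescence recorded 30 min later.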

[7] = biological target: Peroxisome proliferator-activated receptor delta (Homo sapiens) (UniProt Q03181); assay: qHTS assay to identify small molecule agonists of the peroxisome proliferator-activated receptor delta (PPARd) signaling pathway (AID 743212; calls by dose curve;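 further: HEK293H cells with PPARd UAS beta-lactamase reporter GeneBLAzer system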)
Peroxisome proliferator-activated receptor delta (Homo sapiens), sequence (Q03181 whole entry, looked up): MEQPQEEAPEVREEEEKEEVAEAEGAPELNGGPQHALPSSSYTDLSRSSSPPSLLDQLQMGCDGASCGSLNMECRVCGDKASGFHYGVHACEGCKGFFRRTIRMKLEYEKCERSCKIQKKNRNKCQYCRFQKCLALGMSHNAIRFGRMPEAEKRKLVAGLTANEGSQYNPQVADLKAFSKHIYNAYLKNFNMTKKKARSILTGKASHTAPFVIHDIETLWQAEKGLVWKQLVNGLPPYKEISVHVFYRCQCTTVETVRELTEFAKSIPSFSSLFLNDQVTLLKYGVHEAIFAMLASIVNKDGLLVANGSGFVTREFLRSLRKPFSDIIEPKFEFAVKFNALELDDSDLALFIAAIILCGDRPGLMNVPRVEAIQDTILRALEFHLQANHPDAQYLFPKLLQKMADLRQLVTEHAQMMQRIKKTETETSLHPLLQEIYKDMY
Outline: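 Steps: seed PPARd-bla HEK293H cells; incubate 5 h, 37 C, 5% CO2; add compounds in DMSO; incubate, 37 C; add LiveBLAzer B/G FRET substrate; hold 2 h at room temperature; measure fluorescence.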

[8] = qHTS assay to identify small molecule antagonists of the peroxisome proliferator-activated receptor delta (PPARd) signaling pathway - cell viability counter screen (AID 743213); further: nearly all actives have a fitted effect of over 50% in size; further: potency means the concentration at half of the fitted maximal effect
Outline: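 Agonist-stimulated (L165041, 300 nM final) HEK293H PPARd UAS-bla cells are exposed to compounds for 17 h at 37 C, and ATP-based luminescence (CellTiter-Glo) from the same wells reports cytotoxicity.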

[9] = biological target: Peroxisome proliferator-activated receptor delta (Homo sapiens) (UniProt Q03181); assay: qHTS assay to identify small molecule antagonists of the peroxisome proliferator-activated receptor delta (PPARd) signaling pathway (AID 743215; active means well fitted inhibition curve with a large enough effect in the signal ratio in the repeat runs, not every such curve was filed as active; the % refers to the signal ratio; further: potency means the concentration at half of the fitted maximal effect)
Outline: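 Plated HEK293H PPARd-bla cells rested 5 h at 37 C and 5% CO2. Compound, then agonist L165041 at 300 nM final, was added; 17 h at 37 C followed. Substrate loading, 2 h room temperature, fluorescence measured.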

[10] = qHTS assay to identify small molecule agonists of the farnesoid-X-receptor (FXR) signaling pathway - cell viability counter screen (AID 743218); further: nearly all actives have a fitted effect of over 45% in size; further: potency means the concentration at half of the fitted maximal effect
Outline: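 Viability of FXR-bla HEK 293T cells is measured by ATP-based CellTiter-Glo luminescence following 16 h compound treatment at 37 C and a prior 2 h room-temperature beta-lactamase substrate step.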

[11] = qHTS assay to identify small molecule antagonists of the farnesoid-X-receptor (FXR) signaling pathway - cell viability counter screen (AID 743221; active means well fitted cell-killing curve with a large enough effect in the repeat runs, not every such curve was filed as active; further: nearly all actives have a fitted effect of over 50% in size; further: potency means the concentration at half of the fitted maximal effect)
Outline: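 Quantitative HTS of the Tox21 10K library run in parallel with the beta-lactamase reporter read. HEK 293T cells carrying a UAS-driven bla reporter got compound and 50 uM CDCA (final) for 16 h; ATP-based luminescence followed.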

[12] = biological target: Vitamin D3 receptor (Homo sapiens) (UniProt P11473); assay: qHTS assay to identify small molecule antagonists of the vitamin D receptor (VDR) signaling pathway (AID 743223; active means well fitted inhibition curve with a large enough effect in the signal ratio in the repeat runs, not every such curve was filed as active; the % refers to the signal ratio)
Vitamin D3 receptor (Homo sapiens), sequence (P11473 whole entry, looked up): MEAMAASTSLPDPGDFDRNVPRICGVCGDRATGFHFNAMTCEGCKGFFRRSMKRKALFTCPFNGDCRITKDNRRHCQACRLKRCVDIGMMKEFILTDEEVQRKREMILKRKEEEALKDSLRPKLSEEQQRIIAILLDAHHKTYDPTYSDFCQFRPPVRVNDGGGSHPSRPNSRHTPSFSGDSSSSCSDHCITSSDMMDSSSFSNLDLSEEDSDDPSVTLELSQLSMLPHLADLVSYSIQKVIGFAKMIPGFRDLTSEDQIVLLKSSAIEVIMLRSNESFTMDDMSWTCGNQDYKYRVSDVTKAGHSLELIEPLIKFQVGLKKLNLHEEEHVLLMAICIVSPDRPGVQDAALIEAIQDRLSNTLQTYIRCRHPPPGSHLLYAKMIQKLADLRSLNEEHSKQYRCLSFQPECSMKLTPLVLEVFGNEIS
Outline: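 Fluorescence from LiveBLAzer B/G FRET substrate, read after 2 h at room temperature, reflects beta-lactamase reporter activity in VDR-bla cells treated 16 h at 37C with compounds and agonist 1alpha,25-dihydroxyvitamin D3 (3 nM final).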

[13] = qHTS assay for small molecule agonists of the antioxidant response element (ARE) signaling pathway (AID 743202; active means well fitted activation curve with a large enough effect in the signal ratio in the repeat runs, not every such curve was filed as active; the % refers to the signal ratio)
Outline: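 Beta-lactamase reporter activity, read as fluorescence intensity, reflects ARE/Nrf2 pathway induction in HepG2 cells after 16 h compound exposure at 37 C; substrate loading was 2 h at room temperature.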

[14] = qHTS assay for small molecule activators of the heat shock response signaling pathway - cell viability counter screen (AID 743209); further: nearly all actives have a fitted effect of over 50% in size; further: potency means the concentration at half of the fitted maximal effect
Outline: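 Viability of HSE-bla HeLa cells is measured with CellTiter-Glo in the wells already used for the reporter read. Compound exposure lasts 5 h at 37 C, and luminescence is read after 30 min at room temperature.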

[15] = qHTS assay for small molecule activators of the heat shock response signaling pathway (AID 743210; active means well fitted activation curve with a large enough effect in the signal ratio in the repeat runs, with a control signal flat, not every such curve was filed as active; the % refers to the signal ratio;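 further: HeLa cells with beta-lactamase reporter driven by heat shock elements; series mostly up to about 63 µM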)
Outline: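 Fluorescence from a cleaved B/G FRET substrate (2.5 h, room temp) reports HSE-driven beta-lactamase in HeLa cells treated 5 h at 37 C with DMSO-dissolved compounds.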

[16] = biological target: Bile acid receptor (Homo sapiens) (UniProt Q96RI1); assay: qHTS assay to identify small molecule agonists of the farnesoid-X-receptor (FXR) signaling pathway (AID 743220; active means well fitted activation curve with a large enough effect in the signal ratio in the repeat runs, not every such curve was filed as active; the % refers to the signal ratio)
Bile acid receptor (Homo sapiens), sequence (Q96RI1 whole entry, looked up): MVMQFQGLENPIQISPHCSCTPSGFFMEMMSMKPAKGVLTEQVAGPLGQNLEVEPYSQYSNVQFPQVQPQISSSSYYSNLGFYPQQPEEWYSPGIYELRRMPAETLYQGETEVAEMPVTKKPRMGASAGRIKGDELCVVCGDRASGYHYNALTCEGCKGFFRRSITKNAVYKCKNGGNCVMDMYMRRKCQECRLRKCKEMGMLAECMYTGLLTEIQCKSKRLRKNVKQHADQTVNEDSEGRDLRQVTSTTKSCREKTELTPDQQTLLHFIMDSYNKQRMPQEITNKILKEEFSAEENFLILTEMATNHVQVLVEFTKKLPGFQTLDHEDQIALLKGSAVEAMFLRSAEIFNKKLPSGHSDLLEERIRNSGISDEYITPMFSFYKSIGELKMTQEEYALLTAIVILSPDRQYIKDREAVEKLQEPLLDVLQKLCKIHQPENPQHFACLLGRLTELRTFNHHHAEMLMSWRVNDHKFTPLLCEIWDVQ
Outline: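 FXR-UAS-bla HEK 293T cells carrying a UAS-driven beta-lactamase reporter were plated for 5 h at 37C/5% CO2, then exposed to DMSO-dissolved Tox21 10K compounds for 16 h at 37C. A LiveBLAzer B/G FRET substrate was loaded for 2 h at room temperature before fluorescence reading.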

[17] = biological target: Vitamin D3 receptor (Homo sapiens) (UniProt P11473); assay: qHTS assay to identify small molecule agonists of the vitamin D receptor (VDR) signaling pathway (AID 743222; calls by dose curve)
Outline: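 Fluorescence from cleaved LiveBLAzer B/G FRET substrate served as readout. VDR-bla cells had been treated 16 h at 37C with test compounds in DMSO, following a 4 h settling period, and substrate was loaded for 2 h at RT.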

[18] = qHTS assay to identify small molecule agonists of the vitamin D receptor (VDR) signaling pathway - cell viability counter screen (AID 743224); further: series mostly up to about 63 µM; nearly all actives have a fitted effect of over 50% in size
Outline: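 Compounds were pin-transferred onto VDR-bla cells plated 4 h earlier; following 16 h incubation at 37C, cell viability was quantified by CellTiter-Glo luminescence after 30 min at room temperature.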

[19] = biological target: Bile acid receptor (Homo sapiens) (UniProt Q96RI1); assay: qHTS assay to identify small molecule antagonists of the farnesoid-X-receptor (FXR) signaling pathway (AID 743217; active means well fitted inhibition curve with a large enough effect in the signal ratio in the repeat runs, not every such curve was filed as active; the % refers to the signal ratio)
Outline: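 Screen of the Tox21 10K library in quantitative HTS format using FXR-UAS-bla HEK 293T reporter cells. Agonist chenodeoxycholic acid, 50 uM final, added with compounds; 16 h incubation at 37 °C; beta-lactamase FRET fluorescence measured.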

[20] = qHTS assay to identify small molecule that activate the aryl hydrocarbon receptor (AhR) signaling pathway - cell viability counter screen (AID 743086); further: nearly all actives have a fitted effect of over 45% in size; further: potency means the concentration at half of the fitted maximal effect
Outline: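 Cytotoxicity counter screen: CellTiter-Fluor signal (30 min, 37 C) in 4000 HepG2 cells/well carrying the DRE-luciferase reporter, following 24 h compound exposure at 37 C.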

Row | SMILES | Potency [1] | Potency [2] | Potency [3] | Potency [4] | Potency [5] | Potency [6] | Potency [7] | Potency [8] | Potency [9] | Potency [10] | Potency [11] | Potency [12] | Potency [13] | Potency [14] | Potency [15] | Potency [16] | Potency [17] | Potency [18] | Potency [19] | Potency [20]
1 | CCC(C)Nc1c([N+](=O)[O-])cc(C(C)(C)C)cc1[N+](=O)[O-] (stereo not drawn) | inactive | inactive | inactive | inactive | inactive | inactive | inactive | inactive | inactive | inactive | inactive | inactive |  |  |  |  |  |  |  | 
2 | O=S(=O)(O)F | inactive | inactive | inactive |  | inactive |  | inactive | inactive | inactive |  | inactive | inactive | inactive | inactive | inactive | inactive | inactive | inactive |  | 
3 | CNC(C)(C)Cc1ccccc1 | inactive | inactive | inactive | inactive | inactive | inactive | inactive | inactive | inactive | inactive | inactive | inactive | inactive |  | inactive |  | inactive |  |  | 
4 | CCOC(=O)Cc1ccccc1 | inactive | inactive |  | inactive | inactive | inactive | inactive |  | inactive | inactive | inactive | inactive | inactive | inactive | inactive | inactive | inactive | inactive | inactive | 
5 | O=C(N[C@H]1N=C(c2ccccc2F)c2cccc3c2N(CC3)C1=O)c1cc2ccccc2[nH]1 | 5.31 µM (active) | inactive |  | inactive | inactive | inactive | inactive |  | inactive | inactive | inactive | inactive |  | inactive |  |  | inactive | inactive |  | 
6 | CCNc1nc(NC(C)C(C)C)nc(SC)n1 (stereo not drawn) | inactive | inactive | inactive | inactive | inactive |  | inactive | inactive | inactive | inactive | inactive |  | inactive | inactive |  |  |  | inactive |  | 
7 | BrCC(Br)(Br)Br | inactive | inactive | inactive |  |  | inactive | inactive | inactive | inactive | inactive | inactive | inactive |  | inactive |  | inactive | inactive | inactive |  | 
8 | COc1cnc(OC)n2nc(NS(=O)(=O)c3c(OCC(F)F)cccc3C(F)(F)F)nc12 | inactive | inactive | inactive | inactive | inactive | inactive | inactive | inactive | inactive |  | inactive |  | inactive |  | inactive |  |  | inactive |  | 
9 | CC(C)NCC(O)c1ccccc1Cl (stereo not drawn) | inactive | inactive | inactive |  | inactive | inactive | inactive | inactive | inactive | inactive | inactive |  | inactive | inactive | inactive |  |  |  |  | 
10 | CCOC(=O)CCN(SN(C)C(=O)Oc1cccc2c1OC(C)(C)C2)C(C)C | inactive | inactive |  | inactive | inactive | inactive | inactive | inactive |  | inactive | inactive |  | inactive | inactive |  | inactive |  | inactive | inactive | 
11 | BrCCCBr | inactive |  |  |  | inactive | inactive | inactive | inactive | inactive | inactive | inactive | inactive | inactive | inactive | inactive |  | inactive | inactive |  | inactive
12 | CO/N=C(\C(=O)OC)c1ccccc1CO/N=C(\C)c1cccc(C(F)(F)F)c1 | inactive |  |  |  |  | 21.9 µM (active) | inactive | 21.9 µM (active) | 4.9 µM (active) |  |  |  |  | inactive |  |  | inactive |  |  | inactive
13 | CN(C)C(=S)SSC(=S)N(C)C | inactive |  |  |  | 60.3 µM (active) and 13.7 µM (active) and 18.8 µM (active) | 76.5 nM (active) and 38.9 nM (active) and 188 nM (active) |  | 108 nM (active) and 30.9 nM (active) and 298 nM (active) |  | 121 nM (active) and 30.9 nM (active) and 841 nM (active) | 121 nM (active) and 43.6 nM (active) and 237 nM (active) |  |  | inactive |  |  | inactive |  |  | inactive and 154 nM (active)
14 | N#Cc1sc2c(=O)c3ccccc3c(=O)c=2sc1C#N | 1.93 µM (active) | inactive | 12.3 µM (active) |  | 8.63 µM (active) | 7.76 µM (active) |  | 12.3 µM (active) |  | 34.7 µM (active) | 34.7 µM (active) |  |  | 1.95 µM (active) |  | inactive |  |  |  | 
15 | CC[C@]1(O)CC[C@H]2[C@@H]3CCC4=CCCC[C@@H]4[C@H]3CC[C@@]21C | inactive | inactive | inactive | inactive | inactive |  | inactive | inactive | inactive | inactive | inactive |  | inactive | inactive | inactive | inactive | inactive | inactive |  | 
16 | Nc1c(Cl)c(Cl)c(Cl)c(Cl)c1Cl | 50.5 µM (active) |  |  |  | inactive | inactive |  |  |  |  | inactive |  |  |  | inactive |  |  |  |  | inactive

— PubChem BioAssay (Tox21)
